# Experimental data from PubChem BioAssay.
# Tested on: Wnt5a (protein binding on small-molecule microarray)
# Assay: Wnt5a binders on small-molecule microarray, primary screen, biophysical, 635/667 nm fluorescence (AID 1142);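 also: fluorescence read at 667 nm with signal to noise per printed feature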
# Conditions: 635 nm fluorescence, higher = more signal
row,Structure (SMILES),composite z-score
1,CCC(CC)C(O)C1C=CC2C(=O)NC(=O)C2N1Nc1ccc(Cl)cc1Cl (centres undefined),0.0146
2,C=C(CCCC)/C(=C/C[C@@H](OC(=O)c1ccncc1)c1ccc(OCCO)cc1)c1cc(C(=O)OC)ccc1OC,-0.109
3,CO[C@H]1O[C@H](CO)[C@@H](OC(=O)Nc2cccc(F)c2)[C@H](OC(=O)Nc2ccccc2)[C@@H]1OC(=O)Nc1ccccc1,0.343
4,C=C(COC)C(=O)CC[C@@H](OC(C)=O)c1ccc(CO)o1,0.111
5,COC(=O)[C@H](Cc1ccccc1)N1CC2=C[C@@H](C3CC3)n3c(=O)n(C)c(=O)n3[C@H]2[C@@H]1[C@@H](O)Cc1ccccc1,0.0601
6,C=C[C@H](CO[Si](CC)(CC)CC)N(Cc1ccc(OC(C)=O)c(OC)c1)S(=O)(=O)c1ccc(Br)cc1,0.157
7,C=CCOC(=O)[C@H]1[C@@H]2C(=O)O[C@@H](c3ccccc3)[C@@H](c3ccccc3)N2[C@@H](c2ccc(OCCOC(=O)[C@H]3C[C@H]4C(=O)N[C@@H](CCCCNC(C)=O)C(=O)N4[C@H]3c3ccc(O)cc3)cc2)[C@]12C(=O)Nc1ccc(I)cc12,0.413
8,CC(C)C(O)C1C=CC2C(=O)NC(=O)C2N1Nc1ccc(Cl)cc1Cl (centres undefined),-0.0055
9,COc1ccc([Si](C)(C)[C@H]2[C@H](CCO)O[C@@]3(C(=O)N(Cc4ccc(N(C=O)c5ccccc5)cc4)c4ccccc43)[C@@H]2C)cc1,-0.308
10,CC(C)C(O)C1C=CC2C(=O)N(c3ccccc3)C(=O)C2N1Nc1ccc([N+](=O)[O-])cc1 (centres undefined),0.774
11,CC(C)C[C@@H]1NC(=O)[C@H](C(C)C)NC(=O)[C@@]23C(=O)N[C@@H](Cc4ccccc4)C2[C@H](C)[C@@]2(C)O[C@H]2C3/C=C/CC/C=C/CNC1=O (some centres undefined),0.513
12,CC1(C)[C@@H]2CC(C(O)C3C=CC4C(=O)N(c5ccccc5)C(=O)C4N3Nc3ccc([N+](=O)[O-])cc3)=C[C@H]1C2 (some centres undefined),0.909
13,COc1ccccc1CN1C(=O)c2ccccc2[C@@]2(Cc3ccccc3N(CC(C)C)C2=O)[C@@H]1c1ccc(CO)cc1,-0.37
14,CC1CC/C=C\[C@H]2OC34C=CCN(C(C)(C)C)C(=O)[C@H]3N(C(C)CO)C(=O)[C@@H]4C2C(=O)O1 (some centres undefined),-0.273
15,O=C(NCCO)C1=C[C@H](Oc2ccccc2I)[C@@H](O)[C@H](N(Cc2ccco2)C(=O)Cc2ccccc2)C1,0.234
16,CN(C)CCCC[C@@H]1NC(=O)[C@H]2C[C@@H](C(=O)NCCCCCCN)[C@@H](c3ccc(O)cc3)N2C1=O,0.538
17,COC(=O)C(CC#Cc1ccc2c(c1)[C@]1(C(=O)N2)[C@H](c2ccc(OCCO)cc2)N2[C@H](c3ccccc3)[C@H](c3ccccc3)OC(=O)[C@H]2[C@@H]1C(=O)N1CCc2cc(OC)c(OC)cc2C1)C(=O)OC,0.714
18,[N-]=[N+]=Nc1ccccc1[C@H]1OC(c2ccc(OCCCO)cc2)=N[C@@]1(CCS(=O)(=O)c1ccccc1)C(N)=O,0.79
19,COC(=O)[C@@]1(Cc2ccc(F)cc2)[C@H]2c3cc(C(=O)N(C)C)n(Cc4ccccc4)c3C[C@H]2CN1C(=O)c1ccccc1,0.198
20,COc1cc(COC(C)=O)ccc1OC(C)=O,1.27
21,CN1C(=O)C2C=CC(C(O)C#Cc3ccccc3)N(N3CCCCC3)C2C1=O (centres undefined),1.11
22,NC(=O)NCC#Cc1ccc2c(c1)[C@]1(C(=O)N2)[C@H](C(N)=O)[C@H]2C(=O)O[C@H](c3ccccc3)[C@H](c3ccccc3)N2[C@@H]1c1ccc(O)cc1,0.0344
23,CO[C@H]1O[C@H](CO)[C@@H](OC(=O)Nc2ccc(Oc3ccccc3)cc2)[C@H](OC(=O)Nc2ccc3c(c2)OCO3)[C@H]1OC(=O)Nc1ccc2c(c1)OCO2,0.636
24,CC(C)NC(=O)[C@@H]1c2ccccc2C(=O)N(C2Cc3ccccc3C2)[C@H]1c1ccc(CO)cc1,-0.0402
25,CCCc1cc2c(n1Cc1cc(F)cc(F)c1)C(C)C1CN(C(=O)c3ccccc3)C(C)(C(=O)OC)C21 (centres undefined),0.239
26,[N-]=[N+]=Nc1ccccc1[C@@H]1OC(c2ccc(OCCCO)cc2)=N[C@]1(CCS(=O)(=O)c1ccccc1)C(N)=O,0.903
27,O=C1c2ccccc2[C@](Cc2ccccc2I)(C(=O)NCCN2CCOCC2)[C@H](c2ccc(CO)cc2)N1Cc1ccccc1Cl,0.66
28,O=C(N1CCCCC1)[C@]1(Cc2ccccc2)N=C(c2ccc(OCCCO)cc2)O[C@@H]1c1ccccc1,0.33
29,CC(=O)NCCCC[C@@H]1NC(=O)[C@H]2C[C@@H](C(=O)NCCCCCCNC(=O)CS)[C@@H](c3ccc(O)cc3)N2C1=O,0.151
